Potency and activity (max response) data for 17 compounds are collected here from PubChem BioAssay (NCATS).

Assay [1] addresses Cytochrome P450 3A7 (Homo sapiens) (UniProt P24462). The experiment in a line: Cytochrome P450 family 3 subfamily A member 7 (CYP3A7) small molecule antagonists: luciferase biochemical qHTS assay (AID 1963596). Also: nearly all actives have a fitted effect of over 40% in size. The gist of the method: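 P450-Glo luminescent assay: CYP3A7 enzyme converts a proluciferin substrate to luciferin, detected by luciferase reagent; light proportional to activity. Compounds in DMSO preincubated 10 min with enzyme-substrate mix at room temperature, then NADPH regeneration added for 1 h.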

Assay [2] in a line: Viability qHTS for spleen associated tyrosine kinase inhibitor (SYKi) naive MV4-11 cells (AID 1963823). Also: nearly all actives have a fitted effect of over 40% in size. In a few lines: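 Seeding of 500 SYKi-naive MV4-11 cells per well onto pre-dispensed compounds preceded a 72 hr incubation at 37 C. Luminescent CellTiter-Glo signal, read after 10 min at room temperature, reflected viable cells.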
Background: Quantitative high-throughput screening tests each substance at several concentrations.

A short description of assay [3]: Viability qHTS for spleen associated tyrosine kinase inhibitor (SYKi) drug resistant MV4-11 cells (AID 1963824). Also: nearly all actives have a fitted effect of over 35% in size. The gist of the method:
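SYK-inhibitor-resistant MV4-11 AML cells were seeded at 500 per well onto compound and cultured 72 hours (37 °C, 5% CO2). CellTiter-Glo was then added, and after 10 min at room temperature, luminescence gave viability.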

Assay [4] is described as follows: Quantitative highthroughput screen to assess conditional lethalithy of NOMO1 cells grown in RPMI1640 with untreated serum (RPMI+s) (AID 1963876). Also: nearly all actives have a fitted effect of over 35% in size.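 As to Viability: 100% = DMSO wells and 0% = empty wells without cells.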 In a few lines: (§1)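 Each medium arm—HPLM with 10% dialyzed FBS, or RPMI1640 with 5 mM glucose and 10% untreated or dialyzed FBS—was screened against an 11-point, 3-fold compound titration for 48 h at 37 °C, with CellTiter-Glo luminescence as endpoint.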

Assay [5] is described as follows: Quantitative highthroughput screen to assess conditional lethalithy of NOMO1 cells grown in Human Plasma-Like Medium with dialyzed fetal bovine serum (HPLM+ds) (AID 1963878). Also: nearly all actives have a fitted effect of over 35% in size.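 As to Viability: 100% = DMSO wells and 0% = empty wells on each plate.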 The gist of the method:
as §1

Assay [6] can be described thus: Quantitative highthroughput screen to assess conditional lethalithy of P12 Ichikawa cells grown in Human Plasma-Like Medium with dialyzed fetal bovine serum (HPLM+ds) (AID 1963879). Also: nearly all actives have a fitted effect of over 35% in size. As to Viability: series mostly up to about 46 µM. Conditions: Potency: viability. The gist of the method:
as §1

Assay [7] in a line: Quantitative highthroughput screen to assess conditional lethalithy of P12 Ichikawa cells grown in RPMI1640 with dialyzed fetal bovine serum (RPMI+ds) (AID 1963880). Also: nearly all actives have a fitted effect of over 35% in size.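 As to Viability: 100% = DMSO wells and 0% = empty wells on each plate.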 To be noted: Potency: P12-Ichikawa viability. The gist of the method: as §1
A short description of assay [8]: Quantitative highthroughput screen to assess conditional lethalithy of P12 Ichikawa cells grown in RPMI1640 with untreated serum (RPMI+s) (AID 1963881). Also: nearly all actives have a fitted effect of over 35% in size.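 As to Viability: series mostly up to about 46 µM; 100% = DMSO wells and 0% = empty wells without cells.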 To be noted: Potency: viability. The gist of the method: as §1
The nature of assay [9]: Quantitative highthroughput screen to assess conditional lethalithy of SEM cells grown in Human Plasma-Like Medium with dialyzed fetal bovine serum (HPLM+ds) (AID 1963882). Also: nearly all actives have a fitted effect of over 35% in size. As to Viability: series mostly up to about 46 µM. In a few lines:
as §1

Assay [10] can be described thus: Quantitative highthroughput screen to assess conditional lethalithy of SEM cells grown in RPMI1640 with dialyzed fetal bovine serum (RPMI+ds) (AID 1963884). Also: nearly all actives have a fitted effect of over 35% in size.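 As to Viability: series mostly up to about 46 µM; 100% = DMSO control wells and 0% = empty wells without cells.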 The gist of the method: as §1
A short description of assay [11]: Cellular viability qHTS for adrenocortical cancer (ACC) cell line SW-13 (AID 1963989). Also: nearly all actives have a fitted effect of over 65% in size.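 As to activity (max response): cells grown in serum-free medium with ITS supplement; % is scaled to controls: 0 for no effect and ±100 for the full control effect.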 Conditions: SW-13 ACC cells viability, CellTiter-Glo, 48 h; activity (max response): stronger effect = lower value. In a few lines: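 IC50 and maximal-response values come from four-parameter logistic fits of titration data. SW-13 cells in serum-free medium received compounds (up to 46 uM final) for 48 h before CellTiter-Glo luminescence.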

Assay [12] can be described thus: Cellular viability qHTS for adrenocortical cancer (ACC) cell line NCI-H295R (AID 1963990). Also: nearly all actives have a fitted effect of over 60% in size. The gist of the method:
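Adrenocortical carcinoma cells, suspended at 300 000 cells/mL in serum-free DMEM plus ITS, rested overnight before pin transfer of compound. After two days' incubation, ATP-dependent luminescence was recorded and curve-fitted.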

Assay [13] is described as follows: Quantitative highthroughput screen to assess conditional lethalithy of NOMO1 cells grown in RPMI1640 with dialyzed fetal bovine serum (RPMI+ds) (AID 1963877). Also: nearly all actives have a fitted effect of over 30% in size.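 As to Viability: series mostly up to about 46 µM; 100% = DMSO control wells and 0% = empty wells.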 In a few lines: as §1
Assay [14] in a line: Quantitative highthroughput screen to assess conditional lethalithy of SEM cells grown in RPMI1640 with unreated serum (RPMI+s) (AID 1963883). Also: nearly all actives have a fitted effect of over 35% in size.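 As to Viability: 100% = DMSO wells and 0% = empty wells without cells.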 The gist of the method: as §1

Each structure is given as a SMILES string. “And” between values parts separate entries of the source, which are not always exact repeats. Equal entries are not always repeated. Results filed as inconclusive are left out. Some compounds were tested as several samples or in several runs, with calls that do not always agree. The source made the active and inactive calls. Calls follow the shape of the dose curve; as a rule, active = well fitted curve in the direction sought with a large enough effect; inconclusive = small, poorly fitted or top-dose-only effect, or another doubt; inactive = no such curve, though single readings can be large; an effect the other way counts as inactive or inconclusive.
Potency is read from the fitted curve at half-maximal effect.

Sequence of Cytochrome P450 3A7 (Homo sapiens) (P24462 whole entry, looked up): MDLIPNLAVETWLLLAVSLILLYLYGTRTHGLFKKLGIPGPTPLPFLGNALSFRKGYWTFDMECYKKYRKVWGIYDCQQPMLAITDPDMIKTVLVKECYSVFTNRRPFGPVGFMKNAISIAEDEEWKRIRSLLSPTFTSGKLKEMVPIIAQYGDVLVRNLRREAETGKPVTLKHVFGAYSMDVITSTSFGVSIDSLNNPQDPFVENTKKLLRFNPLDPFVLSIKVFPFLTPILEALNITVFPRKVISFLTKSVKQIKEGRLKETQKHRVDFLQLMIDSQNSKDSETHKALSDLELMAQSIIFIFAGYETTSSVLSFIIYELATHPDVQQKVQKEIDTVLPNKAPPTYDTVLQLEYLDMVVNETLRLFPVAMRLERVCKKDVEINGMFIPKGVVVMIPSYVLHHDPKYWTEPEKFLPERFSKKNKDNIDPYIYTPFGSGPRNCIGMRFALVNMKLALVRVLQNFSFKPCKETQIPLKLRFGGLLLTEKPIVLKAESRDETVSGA

For `CC(C[N+](C)(C)C)OC(N)=O` (centres undefined), the Potency result in assay [1], in assay [2], in [3], in assay [4], in [5] and in assay [6] was “inactive” in each case. In addition, the Potency entry in assay [7], in assay [8], in assay [9], in assay [10] and in [12] was “inactive” each time. For the same compound, the activity (max response) in assay [11] is 2.28% (inactive) and -2.17% (inactive).

Turning to `O=c1[nH]c(-c2ccc(C(F)(F)F)cc2)nc2c1CSCC2`, the Potency entry in [1], in assay [3], in assay [4], in assay [13], in assay [6] and in assay [8] was “inactive” in each case. The Potency result in assay [9], in assay [14], in assay [10] and in assay [12] was “inactive” throughout. The Potency in assay [2] is 2.35 µM (active). Moreover, the activity (max response) in [11] was -10.8% (inactive).

`COC(=O)C1=C(C)NC(C)=C(C(=O)OCCN2CCN(C(c3ccccc3)c3ccccc3)CC2)C1c1cccc([N+](=O)[O-])c1` (centres undefined): the Potency result in assay [1], in assay [4], in [5], in assay [6], in [7] and in assay [8] was “inactive” throughout. Moreover, the Potency entry in assay [9], in assay [14] and in assay [10] was “inactive” in each case. In addition, the values for the Potency in [2], in assay [3] and in assay [11] were 11.9 µM (active), 6.68 µM (active) and 4.47 µM (active), respectively.

For `C#CCN[C@@H]1CCc2ccccc21`, the Potency result in [1], in assay [2], in [3], in assay [4], in assay [13] and in assay [6] was “inactive” throughout. Besides, the Potency result in assay [7], in assay [8], in [9], in [10] and in assay [12] was “inactive” throughout.

With `COc1nc(C)nc(Cl)c1NC1=NCCN1`, the Potency entry in [1], in [2], in assay [3], in [4], in [5] and in assay [6] was “inactive” throughout. Moreover, the Potency result in [7], in assay [8], in [9], in assay [14] and in assay [12] was “inactive” each time. For the same compound, the activity (max response) in assay [11] is -1.64% (inactive).

On to `c1ccc([C@H]2CN3CCSC3=N2)cc1`, for which the Potency result in [1], in assay [2], in assay [3], in [4], in assay [13] and in assay [6] was “inactive” in each case. Besides, the Potency entry in assay [7], in assay [8], in [9], in assay [10] and in assay [12] was “inactive” in each case. The activity (max response) in [11] was -16.6% (inactive) and 4.55% (inactive).

On to `CCCC(CCC)C(=O)O`, for which the Potency entry in assay [1], in assay [2], in assay [3], in [4], in assay [6] and in assay [7] was “inactive” throughout. The Potency entry in assay [8], in [9], in assay [14], in assay [10] and in [12] was “inactive” in each case. In assay [11], the activity (max response) was 6.17% (inactive) and -13.6% (inactive).

As to `CCOC(=O)c1ncn2c1CN(C)C(=O)c1cc(F)ccc1-2`, the Potency result in [1], in [2], in [3], in assay [4], in assay [13] and in [12] was “inactive” in each case. Further, the Potency was 20.9 µM (active) in [5] and 3.72 µM (active) in assay [6]. In addition, the activity (max response) in [11] was 10.7% (inactive) and 8.93% (inactive).

Consider `CC(=O)N(O)CCCCCNC(=O)CCC(=O)N(O)CCCCCNC(=O)CCC(=O)N(O)CCCCCN`, for which the Potency entry in assay [1] and in assay [12] was “inactive” each time. Moreover, the Potency is 6.61 µM (active) in [2]; 5.9 µM (active) in assay [3]; 0.0186 µM (active) in assay [4]; 0.0831 µM (active) in [13]; 0.0047 µM (active) in [6]; 0.0741 µM (active) in assay [7]. The Potency in assay [8] is 0.0588 µM (active); in assay [11], 28.2 µM (active).

Turning to `CCOC(=O)C1=C(N)Oc2ccc(Br)cc2C1C(C#N)C(=O)OCC` (centres undefined), the Potency result in [1], in [4], in [5], in assay [6], in assay [8] and in [9] was “inactive” in each case. Also, in assay [12], the Potency result is “inactive”. The Potency is 13.2 µM (active) and inactive in [2]; 8.33 µM (active) and 11.6 µM (active) in [3]. Further, in assay [11], the activity (max response) was -2.87% (inactive).

Turning to `CCCn1c(=O)c2[nH]c(-c3cnn(Cc4cccc(C(F)(F)F)c4)c3)nc2n(CC)c1=O`, the Potency result in assay [1], in assay [2], in assay [3], in assay [6], in assay [9] and in [14] was “inactive” throughout. In addition, the Potency entry in assay [10] and in assay [12] was “inactive” each time. Also, the Potency in assay [4] is 6.62 µM (active); in assay [7], 4.18 µM (active); in assay [8] it was 0.418 µM (active). In assay [11], the activity (max response) is 6% (inactive).

In the case of `COc1cc(OC)c(C(=O)CCCN2CCCC2)c(OC)c1`, the Potency result in [1], in [2], in [3], in assay [4], in assay [13] and in assay [6] was “inactive” in each case. For the same compound, the Potency result in assay [7], in [8], in [9], in assay [10] and in [12] was “inactive” throughout. The activity (max response) in assay [11] is 9.88% (inactive) and 2.45% (inactive).

Consider `O=C1CCC(N2C(=O)c3ccccc3C2=O)C(=O)N1` (centres undefined), for which the Potency result in assay [1], in assay [2], in assay [3], in assay [4], in assay [13] and in [5] was “inactive” each time. Also, the Potency entry in assay [6], in assay [8] and in assay [10] was “inactive” each time. In addition, the activity (max response) in assay [11] is 13.3% (inactive) and -15.2% (inactive).

`CC(=O)c1cnc2ccc(-c3cc(Cl)c(O)c(Cl)c3)nc2c1NC1CCC(CN(C)C)CC1` (centres undefined): the Potency result in assay [1] was “inactive”. Further, the Potency in [2] was 4.7 nM (active) and 0.8 nM (active); in [3], 11.9 nM (active) and 2.9 nM (active); in assay [4] it was 0.132 µM (active); in assay [13] it was 0.132 µM (active); in [5], 0.066 µM (active); in assay [7] it was 0.132 µM (active). Besides, the Potency in assay [8] is 0.148 µM (active); in [9] it was 0.0741 µM (active); in assay [14], 0.0741 µM (active); in [11], 0.0751 µM (active); in assay [12], 0.212 µM (active).

Regarding `Clc1ccc(C2(c3ccc(-c4cn[nH]c4)cc3)CCNCC2)cc1`, the Potency was 12.6 µM (active) in assay [1]; 2.31 µM (active) and 2.63 µM (active) in assay [2]; 5.17 µM (active) and 7.42 µM (active) in assay [3]; 14.8 µM (active) in assay [4]; 4.18 µM (active) in [13]; 3.32 µM (active) in assay [5]. For the same compound, the Potency in [6] is 5.26 µM (active); in assay [14], 9.35 µM (active); in [12] it was 15.8 µM (active).

Take `CC(C)CC(=O)Nc1n[nH]c2c1CN(C(=O)C1CCN(C)CC1)C2(C)C`: the Potency entry in assay [1] is “inactive”. Further, the Potency is 206 nM (active) and 417 nM (active) in [2]; 259 nM (active) and 468 nM (active) in assay [3]; 3.72 µM (active) in assay [4]; 5.9 µM (active) in assay [13]; 6.62 µM (active) in assay [5]; 4.69 µM (active) in assay [7]. Further, the Potency was 4.18 µM (active) in assay [8], 1.05 µM (active) in assay [14], 4.69 µM (active) in assay [10] and 3.98 µM (active) in [11].

In the case of `COc1ccc2c(OCc3nnc4ccc(-c5ccccc5)nn34)ccnc2c1`, the Potency result in assay [1], in [2], in assay [3], in assay [4], in assay [13] and in [5] was “inactive” in each case. The Potency entry in [7] and in assay [8] was “inactive” in each case. The Potency was 11.8 µM (active) in [14] and 18.7 µM (active) in assay [10]. Besides, the activity (max response) in assay [11] is -4.03% (inactive).
